Bioassay records as filed in PubChem.
Sampled rows, rich in hits. Any-hit rate of the full collection: about 15%.
RORg inh: blocks mouse ROR gamma transcriptional activity | 310,000 compounds, 5.4% hits | Drosophila S2 Gal4-RORgamma UAS-luciferase reporter, 20 h | Potency, µM (top dose mostly 53.6 µM), for inactives: top-dose activity change, negative = inhibition, hits mostly inhibitors | AID 2551 | P51450; note: nearly all actives have a fitted effect of over 60% in size
Target sequence (P51450 whole entry, looked up, the tested form may be a part): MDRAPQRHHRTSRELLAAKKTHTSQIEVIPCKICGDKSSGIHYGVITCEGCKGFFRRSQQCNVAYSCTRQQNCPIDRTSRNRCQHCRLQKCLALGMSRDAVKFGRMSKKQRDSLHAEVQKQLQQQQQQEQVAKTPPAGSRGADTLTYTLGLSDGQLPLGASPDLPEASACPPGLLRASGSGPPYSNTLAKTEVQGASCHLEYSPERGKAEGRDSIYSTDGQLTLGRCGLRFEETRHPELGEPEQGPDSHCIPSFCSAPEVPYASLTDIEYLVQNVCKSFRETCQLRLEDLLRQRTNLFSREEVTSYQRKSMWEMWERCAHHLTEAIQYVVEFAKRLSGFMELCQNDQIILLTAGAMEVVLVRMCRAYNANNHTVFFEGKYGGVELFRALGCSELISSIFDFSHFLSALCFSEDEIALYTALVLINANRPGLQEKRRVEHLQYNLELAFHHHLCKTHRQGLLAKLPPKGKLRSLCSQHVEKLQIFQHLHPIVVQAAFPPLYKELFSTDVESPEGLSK
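Drosophila S2 cells stably expressing Gal4-DBD/mouse RORγ fusion under metallothionein promoter plus UAS-luciferase; compound 1 h, then 700 uM CuSO4 induction for 20 h at ambient temperature; inhibition read as reduced luminescence.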
ALOX12 inh: inhibitors of human 12S-lipoxygenase ALOX12; 580,000 compounds, 1.1% hits; Potency, µM (series often up to 108 µM), without a hit: at the top dose activity change, negative = inhibition, hits mostly inhibitors; AID 1671190; P18054; purified 12hLO, xylenol orange hydroperoxide absorbance
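Hydroperoxide product was detected by ferrous iron/xylenol orange as the 573 to 405 nm absorbance ratio. Arachidonic acid at 40 uM (final) was turned over for 30 min at room temperature by 150 nM human 12hLO, pH 7.0 Hepes buffer, after 15 min compound preincubation.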
TDP1 cell CPT: growth inhibition of DT40 Tdp1-/-;hTDP1 cells with camptothecin (screen for TDP1 inhibitors); chicken DT40 Tdp1-/-;hTDP1 cells + 20 nM CPT, ATP luminescence, 48 h; Potency, µM (doses to about 46.2 µM), without a hit: at the highest dose activity change, negative = growth inhibition, most hits filed as inhibitors; 420,000 compounds, 12% hits; AID 686979; note: nearly all actives have a fitted effect of over 55% in size
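Chicken DT40 Tdp1-/- cells stably complemented with human TDP1 were seeded at 400 cells/well in medium containing 20 nM camptothecin, exposed to pin-transferred compounds, and grown at 37 °C for at least 48 hr. Viability was read as ATP luminescence.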
TDP1 cell noCPT: qHTS for Inhibitors of human tyrosyl-DNA phosphodiesterase 1 (TDP1): qHTS in cells in absence of CPT; DT40 Tdp1-/- hTDP1 cells, no CPT, ATP luminescence, 48 h; Potency, µM (highest dose often 46.2 µM), for the others: at the top dose activity change, negative = growth inhibition, usual class: inhibitors; 420,000 compounds, 15% hits; AID 686978, 2013; note: nearly all actives have a fitted effect of over 55% in size
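Chicken DT40 Tdp1-/- cells stably complemented with human TDP1 were seeded at 400 cells/well with DMSO in place of 20 nM camptothecin. After compound pinning, cells grew at least 48 hr at 37 °C; viability read by CellTiter-Glo luminescence.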
ELG1 repair inh: inhibitors of ELG1-dependent DNA repair in HEK293T cells | HEK293T ELG1-luciferase reporter, luminescence, 16 h; DNA damage induced by 5-fluorouridine | 330,000 compounds, 2.3% hits | Potency, µM (doses to about 46.1 µM), for inactives: at the highest dose activity change, negative = inhibition, usual class: inhibitors; note: nearly all actives have a fitted effect of over 55% in size
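DMSO vehicle served as the neutral condition. Each well held 2,000 cells given 5-fluorouridine plus compound; after 16 hr at 37 °C/5% CO2, ONE-Glo was added and luciferase measured 30 min later.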
Gal4-VP16 FLuc: inhibits Gal4-VP16 luciferase reporter, ROR gamma counter-screen; Drosophila S2 Gal4-VP16 UAS-luciferase, luminescence, 20 h; Potency, µM (doses to about 53.6 µM), for the others: at the top dose activity, negative = inhibition, actives largely listed as inhibitors; 310,000 compounds, 3.5% hits; AID 2546;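 note: Gal4-VP16 expression switched on by copper sulfate through the metallothionein promoter; nearly all actives have a fitted effect of over 50% in size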
* hit, by the source's call; [ ] = dose if it differs, or a comment. Calls come from the whole dose curve; as a rule, active = well fitted curve in the direction sought with a large enough effect; inconclusive = small, poorly fitted or top-dose-only effect, or another doubt; inactive = no such curve, though single readings can be large; an effect the other way counts as inactive or inconclusive. % is set by controls: 0 for no effect and ±100 for the full control effect; potency is the fitted concentration of half-maximal effect.

Results for COc1ccc(C)cc1NC(=O)C(Cc1ccccc1)NS(=O)(=O)c1ccc(Br)s1 (configuration not stated) ?
ALOX12 inh: -24.7%; TDP1 cell CPT: inconclusive; TDP1 cell noCPT: inconclusive

Results for Cc1c(C(=O)NCc2ccccn2)oc2ccc(S(=O)(=O)N3CCOCC3)cc12 ?
RORg inh: 2.6%; ALOX12 inh: 2.5%; TDP1 cell CPT: -21.8%; TDP1 cell noCPT: -16.4%; ELG1 repair inh: inconclusive; Gal4-VP16 FLuc: -11.7%

What do the screens show for `CCCn1c(=N)n(CC(O)COc2ccc(C)cc2)c2ccccc21` (configuration not stated)?
RORg inh: 28.3%; ALOX12 inh: -20.7%; TDP1 cell CPT: 4.61µM*; TDP1 cell noCPT: 5.17µM*; ELG1 repair inh: inconclusive; Gal4-VP16 FLuc: inconclusive

Results for CCCOc1ncnc2c1[nH]c1ccc(C)cc12 ?
RORg inh: -41.2%; TDP1 cell CPT: inconclusive; TDP1 cell noCPT: 9.2µM*; ELG1 repair inh: inconclusive; Gal4-VP16 FLuc: inconclusive

Results for COc1ccc(S(=O)(=O)Nc2ccccc2-c2nnn(CC(=O)Nc3ccccc3OC)n2)cc1 ?
RORg inh: 27.9%[10 µM]; ALOX12 inh: 2.0%; TDP1 cell CPT: 6.51µM*; TDP1 cell noCPT: 8.2µM*; ELG1 repair inh: inconclusive; Gal4-VP16 FLuc: inconclusive

What do the screens show for `COc1cc(Nc2c(C#N)cnc3c(OC)cccc23)cc(OC)c1OC`?
ALOX12 inh: 3.16µM*

Results for CCC(=O)Nc1ccc2c(c1)Cc1cc([N+](=O)[O-])ccc1-2 ?
ALOX12 inh: -1.8%; TDP1 cell CPT: inconclusive; TDP1 cell noCPT: 6.51µM*

How did O=C(Nc1ccc(F)c(F)c1F)c1n[nH]c(=O)c2ccccc12 do in these assays?
ALOX12 inh: -9.7%

How did O=C(c1cc2nc(-c3ccc(F)cc3)cc(C(F)(F)F)n2n1)N1CCCCC1c1cccnc1 (configuration not stated) do in these assays?
RORg inh: inconclusive; ALOX12 inh: 7.9%; TDP1 cell CPT: 13µM*; TDP1 cell noCPT: 9.2µM*; ELG1 repair inh: 8.2µM*; Gal4-VP16 FLuc: inconclusive

How did COc1cc2c(cc1NC(=O)CCCCCN1C(=O)CCC1=O)oc1ccccc12 do in these assays?
RORg inh: 17.2%; ALOX12 inh: -0.4%; TDP1 cell CPT: inconclusive; TDP1 cell noCPT: inconclusive; ELG1 repair inh: 20.6µM*; Gal4-VP16 FLuc: 2.9%

How did CC(C)NC(=O)Cn1ccc2cc(Cl)ccc21 do in these assays?
ALOX12 inh: 0.6%

How did O=C(COc1ccccc1C(=O)OCC(=O)N1CCOCC1)Nc1ccc(Br)cc1 do in these assays?
TDP1 cell CPT: 15.8µM*; TDP1 cell noCPT: 14.1µM*

How did CCN(CC)CCCNC(=S)N1CCN(c2nc(-c3ccc(F)cc3)cs2)CC1 do in these assays?
RORg inh: inconclusive; ALOX12 inh: inconclusive; TDP1 cell CPT: 14.6µM*; TDP1 cell noCPT: 6.51µM*; ELG1 repair inh: -4.6%; Gal4-VP16 FLuc: -8.3%

Results for CCC(C)NC(=O)Nc1ccc(-c2noc(-c3ccco3)n2)cc1 (configuration not stated) ?
ALOX12 inh: 6.1%

Results for O[C@H]1CC[C@@H](Cc2cc(COc3ccccc3)on2)O[C@@H]1CNCc1cccnc1 ?
ALOX12 inh: -0.3%[176 µM]

Results for CC1C(=O)N(Cc2cn(CC3CCCCC3)nn2)CCS(=O)(=O)N1Cc1ccc(-c2cccc(CO)c2)cc1 (configuration not stated) ?
ALOX12 inh: inconclusive; TDP1 cell CPT: 14.6µM*; TDP1 cell noCPT: 23.1µM*

How did CC1=Nc2cc(C(=O)NC(C)c3ccccc3)ccc2Sc2ccccc21 (configuration not stated) do in these assays?
ALOX12 inh: -3.6%

Results for Cc1sc2nnn(CC(=O)N3CCN(C(=O)c4ccco4)CC3)c(=O)c2c1C ?
ALOX12 inh: -17.2%; TDP1 cell CPT: 0.9%; TDP1 cell noCPT: -9.7%

What do the screens show for `Fc1ccc(Cn2ccnc2-c2ccccn2)c(Cl)c1`?
ALOX12 inh: 125.2%

What do the screens show for `COC(=O)c1ccccc1NC1c2ccccc2C(=O)N1c1cccnc1` (configuration not stated)?
RORg inh: inconclusive; ALOX12 inh: 19.9%; TDP1 cell CPT: 14.6µM*; TDP1 cell noCPT: inconclusive; ELG1 repair inh: -0.1%; Gal4-VP16 FLuc: 8.4%

What do the screens show for `Cc1ccc(-n2nc3c(=O)n(C(C)C(=O)NCc4ccco4)nc(C)c3c2C)cc1` (configuration not stated)?
RORg inh: 11.7%; ALOX12 inh: 8.5%; TDP1 cell CPT: -13.9%; TDP1 cell noCPT: inconclusive; ELG1 repair inh: -5.5%; Gal4-VP16 FLuc: -1.4%

What do the screens show for `Cc1ccc(S(=O)(=O)N(CC(=O)N=Nc2c(O)[nH]c3ccccc23)c2cccc(C)c2)cc1`?
RORg inh: -1.5%; ALOX12 inh: 0.6%; TDP1 cell CPT: inconclusive; TDP1 cell noCPT: 20.6µM*; ELG1 repair inh: 20.6µM*; Gal4-VP16 FLuc: -15.6%

Results for COc1ccc(CCNC(=O)C2CCN(c3cn[nH]c(=O)c3)C2)cc1OC (configuration not stated) ?
ALOX12 inh: 17.6%

Results for COCCNC(=S)N1CCN(c2nc(-c3ccc(F)cc3)cs2)CC1 ?
RORg inh: 0.8%; ALOX12 inh: -1.5%; TDP1 cell CPT: inconclusive; TDP1 cell noCPT: inconclusive; ELG1 repair inh: -29.3%; Gal4-VP16 FLuc: 11.7%

Results for COc1cc(NC(=O)Nc2nnc(N3CCCCCC3)s2)cc(OC)c1 ?
ALOX12 inh: -21.5%; TDP1 cell CPT: 23.1µM*; TDP1 cell noCPT: 16.4µM*

How did COc1ccc(-c2cc(C(F)(F)F)n3nc(C(=O)N4CCCC4)cc3n2)cc1 do in these assays?
RORg inh: -5.2%; ALOX12 inh: 0.0%; TDP1 cell CPT: -28.8%; TDP1 cell noCPT: -20.2%; ELG1 repair inh: -11.1%; Gal4-VP16 FLuc: 2.5%

How did O=C(c1ccc(Cl)cc1)C1CCN(Cc2ccccc2)CC1 do in these assays?
RORg inh: -0.5%[1.91 µM]; ALOX12 inh: inconclusive; TDP1 cell CPT: inconclusive; TDP1 cell noCPT: inconclusive; ELG1 repair inh: -5.6%; Gal4-VP16 FLuc: 8.2%

How did COCC(=O)NCCSc1c(C)[nH]c2ccccc12 do in these assays?
RORg inh: 16.6%; ALOX12 inh: 4.4%; TDP1 cell CPT: 1.5%; TDP1 cell noCPT: 8.3%; ELG1 repair inh: -9.2%; Gal4-VP16 FLuc: 7.5%
